Test results from ChEMBL document CHEMBL1961873, “Compounds: GSK PKIS; Assays: Nanosyn kinase panel” (2012).

Columns and labels:
[1] = molecular target: T1, Serine/threonine-protein kinase TBK1 (Homo sapiens) (UniProt Q9UHD2); conditions: at 1 µM;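 also: values are mean inhibition of TBK1, screened as part of the GSK published kinase inhibitor set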
T1 sequence (whole entry): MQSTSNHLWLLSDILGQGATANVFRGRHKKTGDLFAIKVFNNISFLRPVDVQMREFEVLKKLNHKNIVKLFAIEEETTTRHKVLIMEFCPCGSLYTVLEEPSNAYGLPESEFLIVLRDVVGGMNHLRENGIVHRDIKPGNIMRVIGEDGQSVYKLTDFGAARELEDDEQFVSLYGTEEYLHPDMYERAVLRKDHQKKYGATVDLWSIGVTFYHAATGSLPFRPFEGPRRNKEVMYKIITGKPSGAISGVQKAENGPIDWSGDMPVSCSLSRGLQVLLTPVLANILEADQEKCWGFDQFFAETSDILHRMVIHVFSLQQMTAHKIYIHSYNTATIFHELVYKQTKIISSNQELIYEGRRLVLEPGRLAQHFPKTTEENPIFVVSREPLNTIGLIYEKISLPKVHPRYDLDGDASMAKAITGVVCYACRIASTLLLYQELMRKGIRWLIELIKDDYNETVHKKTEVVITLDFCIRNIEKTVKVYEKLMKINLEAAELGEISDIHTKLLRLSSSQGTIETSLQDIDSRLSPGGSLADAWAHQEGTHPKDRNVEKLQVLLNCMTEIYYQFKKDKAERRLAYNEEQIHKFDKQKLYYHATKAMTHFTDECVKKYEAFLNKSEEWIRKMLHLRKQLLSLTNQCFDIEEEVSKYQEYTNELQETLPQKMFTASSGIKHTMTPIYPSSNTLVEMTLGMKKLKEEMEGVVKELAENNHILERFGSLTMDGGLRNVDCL

[2] = molecular target: T2, Testis-specific serine/threonine-protein kinase 1 (Homo sapiens) (UniProt Q9BXA7); conditions: at 0.1 µM
T2 sequence (whole entry): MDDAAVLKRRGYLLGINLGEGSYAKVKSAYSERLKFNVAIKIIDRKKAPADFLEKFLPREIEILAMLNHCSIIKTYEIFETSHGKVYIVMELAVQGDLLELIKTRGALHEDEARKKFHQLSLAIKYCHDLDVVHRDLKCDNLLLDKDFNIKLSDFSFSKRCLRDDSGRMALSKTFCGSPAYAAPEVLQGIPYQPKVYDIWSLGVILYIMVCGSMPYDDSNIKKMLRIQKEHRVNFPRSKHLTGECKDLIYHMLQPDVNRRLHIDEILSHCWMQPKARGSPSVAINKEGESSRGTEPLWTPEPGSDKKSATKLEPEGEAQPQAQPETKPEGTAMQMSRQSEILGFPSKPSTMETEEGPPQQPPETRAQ

[3] = molecular target: T2, Testis-specific serine/threonine-protein kinase 1 (Homo sapiens); conditions: at 1 µM
[4] = molecular target: T3, Testis-specific serine/threonine-protein kinase 2 (Homo sapiens) (UniProt Q96PF2); conditions: at 0.1 µM
T3 sequence (whole entry): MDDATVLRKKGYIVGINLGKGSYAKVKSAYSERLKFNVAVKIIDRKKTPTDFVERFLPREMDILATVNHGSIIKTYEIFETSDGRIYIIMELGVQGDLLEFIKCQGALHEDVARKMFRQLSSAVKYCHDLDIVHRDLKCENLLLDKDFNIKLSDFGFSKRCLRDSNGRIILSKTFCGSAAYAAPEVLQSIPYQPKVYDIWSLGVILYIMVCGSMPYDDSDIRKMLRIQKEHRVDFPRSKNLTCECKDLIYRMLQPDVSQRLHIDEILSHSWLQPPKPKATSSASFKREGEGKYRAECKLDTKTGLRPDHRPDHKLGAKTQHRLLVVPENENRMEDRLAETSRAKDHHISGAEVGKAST

[5] = molecular target: T3, Testis-specific serine/threonine-protein kinase 2 (Homo sapiens); conditions: at 1 µM
[6] = molecular target: Casein kinase I isoform alpha (Homo sapiens) (UniProt P48729); conditions: at 0.1 µM
Sequence of Casein kinase I isoform alpha (Homo sapiens) (P48729 2-337 limits assumed): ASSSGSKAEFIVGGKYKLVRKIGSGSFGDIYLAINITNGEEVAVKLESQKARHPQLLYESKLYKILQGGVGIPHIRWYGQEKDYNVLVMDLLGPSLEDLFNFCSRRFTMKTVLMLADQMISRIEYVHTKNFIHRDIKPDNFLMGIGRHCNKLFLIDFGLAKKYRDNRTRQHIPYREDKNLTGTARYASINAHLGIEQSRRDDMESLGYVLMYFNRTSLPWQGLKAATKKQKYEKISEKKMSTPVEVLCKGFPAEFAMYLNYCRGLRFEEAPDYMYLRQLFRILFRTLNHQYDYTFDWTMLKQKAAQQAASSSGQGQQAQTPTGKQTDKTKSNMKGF

[7] = molecular target: Casein kinase I isoform alpha (Homo sapiens) (UniProt P48729); conditions: at 1 µM
[8] = molecular target: Casein kinase I isoform gamma-1 (Homo sapiens) (UniProt Q9HCP0); conditions: at 0.1 µM
Sequence of Casein kinase I isoform gamma-1 (Homo sapiens) (Q9HCP0 whole entry, looked up, canonical isoform): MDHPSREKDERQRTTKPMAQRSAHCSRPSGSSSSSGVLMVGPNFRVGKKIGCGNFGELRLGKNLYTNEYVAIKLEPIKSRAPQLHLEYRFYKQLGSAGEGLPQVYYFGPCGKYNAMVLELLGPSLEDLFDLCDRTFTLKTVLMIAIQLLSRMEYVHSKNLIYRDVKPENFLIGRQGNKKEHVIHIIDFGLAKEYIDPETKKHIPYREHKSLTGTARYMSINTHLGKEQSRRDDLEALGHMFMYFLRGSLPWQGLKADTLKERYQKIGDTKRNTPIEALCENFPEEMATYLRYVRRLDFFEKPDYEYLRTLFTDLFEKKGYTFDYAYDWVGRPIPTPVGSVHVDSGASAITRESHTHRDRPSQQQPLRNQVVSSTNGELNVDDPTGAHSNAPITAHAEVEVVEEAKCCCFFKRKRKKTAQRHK

[9] = molecular target: Casein kinase I isoform gamma-1 (Homo sapiens) (UniProt Q9HCP0); conditions: at 1 µM
[10] = molecular target: Casein kinase I isoform gamma-2 (Homo sapiens) (UniProt P78368); conditions: at 0.1 µM
Sequence of Casein kinase I isoform gamma-2 (Homo sapiens) (P78368 whole entry, looked up, canonical isoform): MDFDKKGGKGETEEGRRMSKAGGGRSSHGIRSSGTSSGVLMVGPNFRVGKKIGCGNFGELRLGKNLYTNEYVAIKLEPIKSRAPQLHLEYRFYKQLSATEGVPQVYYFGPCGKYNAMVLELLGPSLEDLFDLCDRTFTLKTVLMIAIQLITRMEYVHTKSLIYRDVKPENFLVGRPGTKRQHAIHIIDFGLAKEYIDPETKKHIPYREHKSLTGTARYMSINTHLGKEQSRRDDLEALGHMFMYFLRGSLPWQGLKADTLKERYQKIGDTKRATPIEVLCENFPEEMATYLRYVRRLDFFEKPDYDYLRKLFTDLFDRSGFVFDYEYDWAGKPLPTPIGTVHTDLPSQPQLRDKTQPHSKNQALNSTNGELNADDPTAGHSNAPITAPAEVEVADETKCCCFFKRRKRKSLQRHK

[11] = molecular target: Casein kinase I isoform gamma-2 (Homo sapiens) (UniProt P78368); conditions: at 1 µM
[12] = molecular target: Casein kinase I isoform gamma-3 (Homo sapiens) (UniProt Q9Y6M4); conditions: at 0.1 µM
Sequence of Casein kinase I isoform gamma-3 (Homo sapiens) (Q9Y6M4 whole entry, looked up, canonical isoform): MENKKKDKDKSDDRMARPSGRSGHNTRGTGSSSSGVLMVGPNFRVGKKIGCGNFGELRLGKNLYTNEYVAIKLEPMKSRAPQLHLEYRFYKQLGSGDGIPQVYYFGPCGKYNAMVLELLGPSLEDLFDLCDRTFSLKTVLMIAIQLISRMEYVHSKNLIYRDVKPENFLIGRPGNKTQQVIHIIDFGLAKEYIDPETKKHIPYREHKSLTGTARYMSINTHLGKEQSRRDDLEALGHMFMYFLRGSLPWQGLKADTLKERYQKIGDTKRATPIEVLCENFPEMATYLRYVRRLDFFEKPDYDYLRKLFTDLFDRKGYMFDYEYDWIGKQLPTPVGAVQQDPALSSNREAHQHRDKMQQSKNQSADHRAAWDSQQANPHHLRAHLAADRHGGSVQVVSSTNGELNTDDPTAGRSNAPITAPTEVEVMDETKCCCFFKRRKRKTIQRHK

[13] = molecular target: Casein kinase I isoform gamma-3 (Homo sapiens) (UniProt Q9Y6M4); conditions: at 1 µM
[14] = molecular target: Cyclin-dependent kinase 1 (Homo sapiens) (UniProt P06493); conditions: at 0.1 µM
Sequence of Cyclin-dependent kinase 1 (Homo sapiens) (P06493 whole entry, looked up): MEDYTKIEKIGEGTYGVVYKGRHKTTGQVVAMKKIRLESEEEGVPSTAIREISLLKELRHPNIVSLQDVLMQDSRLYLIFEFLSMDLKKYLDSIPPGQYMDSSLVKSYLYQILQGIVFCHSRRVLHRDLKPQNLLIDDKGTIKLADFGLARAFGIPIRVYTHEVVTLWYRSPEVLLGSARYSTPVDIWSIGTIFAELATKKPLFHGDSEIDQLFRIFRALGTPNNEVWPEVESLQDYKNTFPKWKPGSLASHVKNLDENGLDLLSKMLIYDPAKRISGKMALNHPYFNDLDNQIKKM

[15] = molecular target: Cyclin-dependent kinase 1 (Homo sapiens) (UniProt P06493); conditions: at 1 µM
[16] = molecular target: Cyclin-dependent kinase 2 (Homo sapiens) (UniProt P24941); conditions: at 0.1 µM
[17] = molecular target: Cyclin-dependent kinase 2 (Homo sapiens) (UniProt P24941); conditions: at 1 µM
[18] = molecular target: Cyclin-dependent kinase 2 (Homo sapiens) (UniProt P24941); conditions: at 0.1 µM; remark: listed apart in the source
[19] = molecular target: Cyclin-dependent kinase 2 (Homo sapiens) (UniProt P24941); conditions: at 1 µM; remark: listed apart in the source
[20] = molecular target: CDK3/Cyclin E (Homo sapiens) (UniProt P24864+Q00526); conditions: at 0.1 µM;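 also: reported percentages are mean inhibition values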
Sequence of CDK3/Cyclin E (Homo sapiens) (P24864 whole entry, looked up): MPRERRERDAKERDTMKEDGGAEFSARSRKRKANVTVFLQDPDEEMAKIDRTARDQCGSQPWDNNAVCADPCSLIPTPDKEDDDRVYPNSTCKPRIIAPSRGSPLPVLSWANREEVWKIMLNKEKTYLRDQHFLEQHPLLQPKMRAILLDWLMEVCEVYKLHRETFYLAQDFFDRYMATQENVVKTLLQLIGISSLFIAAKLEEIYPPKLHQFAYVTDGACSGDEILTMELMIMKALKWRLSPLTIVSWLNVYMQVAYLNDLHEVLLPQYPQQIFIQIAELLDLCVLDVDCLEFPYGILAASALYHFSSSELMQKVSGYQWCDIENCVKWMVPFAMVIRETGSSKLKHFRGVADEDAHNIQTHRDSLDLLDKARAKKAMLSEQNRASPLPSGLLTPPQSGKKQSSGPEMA
Sequence of CDK3/Cyclin E (Homo sapiens) (Q00526 whole entry, looked up): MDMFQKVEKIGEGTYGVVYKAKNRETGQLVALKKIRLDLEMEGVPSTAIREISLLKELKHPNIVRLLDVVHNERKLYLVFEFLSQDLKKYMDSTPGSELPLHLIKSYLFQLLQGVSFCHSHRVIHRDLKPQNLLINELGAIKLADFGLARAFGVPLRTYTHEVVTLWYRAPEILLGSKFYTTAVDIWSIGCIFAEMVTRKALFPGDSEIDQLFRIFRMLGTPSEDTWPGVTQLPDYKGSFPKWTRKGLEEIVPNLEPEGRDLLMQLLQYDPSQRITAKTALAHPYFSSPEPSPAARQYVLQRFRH

Structure (SMILES)	inhibition [1] [%]	inhibition [2] [%]	inhibition [3] [%]	inhibition [4] [%]	inhibition [5] [%]	inhibition [6] [%]	inhibition [7] [%]	inhibition [8] [%]	inhibition [9] [%]	inhibition [10] [%]	inhibition [11] [%]	inhibition [12] [%]	inhibition [13] [%]	inhibition [14] [%]	inhibition [15] [%]	inhibition [16] [%]	inhibition [17] [%]	inhibition [18] [%]	inhibition [19] [%]	inhibition [20] [%]
CCS(=O)(=O)c1ccc(OC)c(Nc2nccc(N(C)c3ccc4c(C)n[nH]c4c3)n2)c1	4.2	4.59	5.05	1.98	1.88	2.29	1.04	4.4	4.99	3.88	4.44	3.36	3.45	0.39	1.28	1.59	3.06	2.45	3.56	0.61
COc1cc(/C=N/Nc2ncnc3c2cnn3C(C)C)ccc1O	6.12	1.68	1.76	0.77	1.4	-0.04	0.99	1.74	3.2	1.49	0.8	1.47	2.79	11.8	47.9	7.48	46.5	6.02	32.4	6.53
COC(=O)c1cncc(/C=C/c2c(C)cc(O)cc2C)c1	3.98	2.95	5.68	0.9	0.8	1.49	4.06	3.02	4.65	2.68	3.31	2.67	3.39	0.78	3.13	2.61	4.42	3.33	5.75	1.45
N#Cc1cccc(Nc2nccc(-c3cnn4ncccc34)n2)c1	22.1	6.69	10.6	2.43	2.95	28.9	69.8	5.75	28.2	6.38	41.4	8.75	43	83.8	89.2	89.8	121	82.3	87.2	76.7
COc1cc2ncn(-c3cc(OCc4ccccc4S(C)(=O)=O)c(C#N)s3)c2cc1OC	83	22.1	69.2	0.6	4.54	3.32	3.58	3.26	4.23	2.02	3.78	2.68	2.61	1.59	6.07	2.46	5.28	4.39	5.94	0.41
COc1cc(Nc2nccc(-c3cnn4ncccc34)n2)cc(OC)c1	33.2	3.46	16.9	0.24	0.16	11.9	45.4	2.54	19.9	3.83	39.3	3.02	34.9	69.1	91.3	54.5	110	63.6	90	34.6
NS(=O)(=O)c1ccc(-c2cc3ccncc3cc2OCc2ccccc2)cc1	2.74	3.43	3.97	2.95	2.52	4.76	3.35	2.57	3.44	1.61	3.43	1.53	4.76	-0.03	0.11	1.51	2.11	1.41	1.57	4.12
COc1ccc2ncnc(Nc3ccc(OCc4ccccc4)cc3)c2c1	1.27	1.95	3.16	0.6	2.34	6.26	8.76	1.48	2.76	1.66	2.03	-0.66	1.41	0.67	1.75	1.36	-4.84	0.4	1.13	1.69
c1ccc(Nc2ncc(-c3ccccc3)o2)cc1	5.74	5.73	6.03	2.44	3.66	4.02	7.73	3.94	5.22	3.32	5.31	4.05	4.99	2.77	4.54	3.79	10.5	3.46	12.3	0.23
Cc1cc(-c2ccccn2)cc(C)c1/C=C/c1cncc(-c2nn[nH]n2)c1	2.21	4.23	4.46	1.85	2.37	3.47	7.87	6.09	4.39	2.75	6.46	2.01	4.69	3.71	5.82	2.14	2.77	3.02	7.32	-2.85
COC(=O)c1ccc2c(c1)C(=Cc1cc(Br)c(O)c(Br)c1)C(=O)N2	6.58	3.53	5.53	-0.06	1.17	1.76	6.74	3.99	6.68	4.6	6.12	3.75	5.04	1.54	2.24	8.07	7.32	2.47	4.31	-5.06
CN1CCN(C(=O)c2ccc(NC(=O)Nc3ccc(N(C)c4ccnc(Nc5ccc(CS(C)(=O)=O)cc5)n4)cc3)cc2)CC1	12.6	0.02	1.8	0.71	0.35	0.51	2.95	1.88	2.79	1.94	1.64	1.17	1.29	2.37	5.28	4.51	10.8	0.96	5.93	-1.55
O=C1Nc2ccc(-c3cccnc3)cc2C1=Cc1cc(Br)c(O)c(Br)c1	7.51	2.68	1.29	0.55	-0.14	6.06	3.87	4.05	4.74	2.62	4.44	3.31	3.74	-0.12	1.23	2.18	1.15	3.46	5.04	0.27
NC(=O)c1cccc(Nc2nccc(Nc3cccc(F)c3)n2)c1	6.93	-0.18	0.75	0.59	-0.96	-0.75	1.32	0.88	1.67	0.97	1.73	0.99	0.09	1.24	3.33	2.07	4.6	0.92	5.16	0.62
O=S(=O)(CCOCc1ccc(-c2ccc3ncnc(Nc4ccc(OCc5cccc(F)c5)c(Cl)c4)c3c2)o1)c1ccccc1	2.8	2.84	3.29	0.64	1.88	-0.6	-0.08	0.56	1.02	0.09	1.75	0.25	0.46	3.78	4.97	2.29	2.76	4.07	6.29	-0.59
OCc1ccc(-c2nc(-c3ccccn3)c(-c3ccc4c(c3)OCO4)[nH]2)cc1	4.95	3.19	1.78	0.7	-1.56	9.48	43.3	4.27	5.16	3.01	4.06	3.67	4.78	0.21	1.4	1.49	-2.92	3.56	4.52	1.69
Cc1ccc(C(=O)NC2CC2)cc1-c1ccc2[nH]ncc2c1	-1.07	-1.33	-2.04	-2.24	-1.65	-6.12	-2.96	-3.43	-2.76	-2.87	-3.39	-2.17	-1.12	0.88	2.1	0.12	4.69	-1.68	0.18	-2.07
c1ccc(Cc2nc3ccc(Nc4ncnc5ccccc45)cc3[nH]2)cc1	5.54	0.97	2.75	-0.59	4.11	8.25	7.49	2.6	6.23	2.94	8.66	3.41	5.53	3.12	4.29	2.89	7.78	6.18	8.1	4.46
Nc1ccc(C#Cc2cncnc2Nc2ccc(OCc3cccc(F)c3)c(Cl)c2)cc1	3.55	2.73	2.62	1.11	0.95	3.47	2.49	2.52	2.66	1.58	2.65	2.45	2.75	1.11	1.87	1.4	1.57	2.14	3.31	-0.93
COc1cc2ncnc(Nc3ccc4c(cnn4Cc4ccccc4)c3)c2cc1OC	1.45	2.62	3.63	0.21	0.75	1.02	1.16	1.64	2.33	1.06	2.98	0.8	1.75	2.61	6.2	4.41	2.68	6.35	7.13	-0.7
NS(=O)(=O)c1ccc(Nc2cc(-c3cccc(O)c3)n[nH]2)cc1	6.87	3.95	3.25	1.95	1.79	3.67	5.95	5.15	6.27	3.99	5.96	7.49	2.14	2.03	12.9	16.7	78.1	16.5	56	5.95
Nc1nccc(-c2c(-c3ccc(F)cc3)nn3cc(C(F)(F)F)ccc23)n1	-0.2	0.37	1.13	0.32	-0.24	0.88	10.8	0.74	2.65	0.3	1.13	0.79	1.7	1.22	0.47	-0.36	-2.27	-0.77	0.2	-0.58
Cc1ccc2c(-c3ccnc(Nc4ccc5c(c4)OCCO5)n3)c(-c3ccc(C(F)(F)F)cc3)nn2n1	4.69	1.7	2.26	0.67	0.47	0.54	-3.1	1.24	1.97	0.1	1.66	1.42	1.29	1.21	2.01	-0.16	2.09	0.31	1.68	-0.58
Cc1ccc2c(-c3ccnc(Nc4cccc(C(F)(F)F)c4)n3)c(-c3ccccc3)nn2n1	4.86	3.88	4.11	1.4	2.15	15.3	59.2	5	14	3.82	12	4.25	24.8	3.78	3.79	4.09	3.14	2.95	7.4	-1.21
